Screen size: about 6,200 compounds; about 2,900 (47%) were called active. The set was probably picked from earlier hits. The list shows a part of the results. A number with no mark means an inactive call. Rule as the data show it: active = inhibition above about 50%; inactive = the rest.

The assay can be described thus: Mycobacterium tuberculosis growth inhibition, primary screen (AID 1259343). The note with it: inhibition: at 10 µM, hits give high values; outcome: 10 uM.
On to `O=C1c2ccccc2C(=O)c2c1oc1c3c(ccc21)OCN(C1CCCC1)C3`, for which the inhibition (as a rule, the relative decrease from the control value, in per cent) is 99.5% (active).

For the compound `N/C(=N/O)c1cncc(OCC(F)(F)F)n1`, the inhibition was 92% (active).

With `COc1cccc(C=CC(=O)c2ccc(Cl)c(Cl)c2)c1OC`, the inhibition is 44.5%.

`COC(=O)c1ccc(CN(Cc2ccc(OC)cc2)C2CC2)o1`: the inhibition was 54.7% (active).

In the case of `Cc1ccc(CS(=O)(=O)Cc2csc(CCC(C)C)n2)cc1`, the inhibition is 96% (active).

As for `CC(Oc1ccc(-n2cnc(-c3ccccc3)c2)cc1)C(N)=O` (centres undefined), the inhibition was 43.6%.

As to `Cc1ccc(-c2csc(-c3ccc(O)cc3)n2)s1`, the inhibition was 11.1%.

On to `Cc1ccc(OC(C)C(=O)Nc2ccc3c(c2)CCC3)cc1` (centres undefined), for which the inhibition is 1.9%.

As to `CC(=NNc1ncnc2sc3c(c12)CCC3)c1cc2ccccc2o1`, the inhibition is 24.7%.

Take `CSc1nsc(SC)c1NC(=O)OC1CCCCC1`: the inhibition is 11.5%.

For the compound `CC1CCc2nc(C(C#N)=Cc3cccs3)sc2C1` (centres undefined), the inhibition is -38.8%.

Take `CCCCSC1=C(C#N)C(=O)NC(C)S1` (centres undefined): the inhibition is 27.6%.

As to `CN(C(=O)Nc1nc2ccc(F)cc2s1)C1CCCc2ccccc21` (centres undefined), the inhibition was 74.2% (active).

`C=CCNc1nc(NCCCN2CCCC2=O)c2sc(-c3ccccc3)cc2n1`: the inhibition was 24.9%.

For `CC(C)(C)c1cc(/C=C(\C#N)C(N)=S)cc(C(C)(C)C)c1O`, the inhibition is 102% (active).

In the case of `Cc1cc(C)n(-c2nc(NC(C)C)nc(NC(C)(C)C)n2)n1`, the inhibition was 101% (active).

As for `O=C(Cc1cc(-c2cc3ccccc3o2)on1)NCCc1ccccc1`, the inhibition was 6.56%.

For `COc1ccccc1Nc1ncc([N+](=O)[O-])cc1[N+](=O)[O-]`, the inhibition is 101% (active).

Consider `c1cncc(-c2nc(N3CCCC4CCCCC43)c3ccccc3n2)c1` (centres undefined), for which the inhibition is -13.1%.

In the case of `O=C(CCc1nnc(CCCCc2ccccc2)o1)NCC[C@@H]1C[C@@H]2C=C[C@H]1C2`, the inhibition was 78.5% (active).

Consider `C(=Nn1c(-c2cccs2)csc1=Nc1ccccc1)c1ccccn1`, for which the inhibition is -1.25%.

As to `O=C(Oc1ccc2oc(=O)sc2c1)C1CCCCC1`, the inhibition is 75.1% (active).

Regarding `Cc1ccc(Cc2nsc(N3CCN(c4cccc(C(F)(F)F)c4)CC3)n2)cc1`, the inhibition was 24.1%.

Regarding `Cc1ccc(S(=O)(=O)NC(=O)c2cccc(F)c2)cc1C`, the inhibition is 79% (active).

As to `O[N+]1=CC=CCC1=S.On1ccccc1=S.[Zn]`, the inhibition is 102% (active).

For `CCc1nc2ccc(C(=O)NCCOc3ccc(OC)cc3)cn2c1N(C=O)Cc1ccc(OC)cc1`, the inhibition is 47%.

As for `COc1cccc(OC)c1OCCCOc1ccc(Cl)cc1Cl`, the inhibition was 89.4% (active).

Turning to `Cc1ccc(Cl)cc1N1CCN(C(=O)c2ccc(=O)[nH]c2)CC1`, the inhibition is 32.4%.

In the case of `Cc1cc2cc(NC(=O)c3ccc(CN4CC[C@H](O)C4)cc3)ccc2o1`, the inhibition is 91.8% (active).

The values are drawn from PubChem BioAssay AID1259343 (VanderVen Lab, College of Veterinary Medicine, Cornell …, 2017).
